Many of the other results were omitted from the sample, so hits are more common in it than they were.
ROC1-CUL1 inh: inhibitors of human ROC1-CUL1 ubiquitin ligase activity. in vitro K48 di-Ub FRET, acceptor:donor ratio, 45 min. inhibition, % at 10 µM. E3 ubiquitin-protein ligase RBX1 (Homo sapiens) + Cullin-1 (Homo sapiens), P62877+Q13616. 140,000 compounds, 0.6% hits. AID 1347404, 2020; in the data active = inhibition above about 25%
Target sequence (P62877 whole entry, looked up): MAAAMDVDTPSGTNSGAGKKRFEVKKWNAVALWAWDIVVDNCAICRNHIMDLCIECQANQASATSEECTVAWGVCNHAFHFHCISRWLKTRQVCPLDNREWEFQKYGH
Target sequence (Q13616 whole entry, looked up): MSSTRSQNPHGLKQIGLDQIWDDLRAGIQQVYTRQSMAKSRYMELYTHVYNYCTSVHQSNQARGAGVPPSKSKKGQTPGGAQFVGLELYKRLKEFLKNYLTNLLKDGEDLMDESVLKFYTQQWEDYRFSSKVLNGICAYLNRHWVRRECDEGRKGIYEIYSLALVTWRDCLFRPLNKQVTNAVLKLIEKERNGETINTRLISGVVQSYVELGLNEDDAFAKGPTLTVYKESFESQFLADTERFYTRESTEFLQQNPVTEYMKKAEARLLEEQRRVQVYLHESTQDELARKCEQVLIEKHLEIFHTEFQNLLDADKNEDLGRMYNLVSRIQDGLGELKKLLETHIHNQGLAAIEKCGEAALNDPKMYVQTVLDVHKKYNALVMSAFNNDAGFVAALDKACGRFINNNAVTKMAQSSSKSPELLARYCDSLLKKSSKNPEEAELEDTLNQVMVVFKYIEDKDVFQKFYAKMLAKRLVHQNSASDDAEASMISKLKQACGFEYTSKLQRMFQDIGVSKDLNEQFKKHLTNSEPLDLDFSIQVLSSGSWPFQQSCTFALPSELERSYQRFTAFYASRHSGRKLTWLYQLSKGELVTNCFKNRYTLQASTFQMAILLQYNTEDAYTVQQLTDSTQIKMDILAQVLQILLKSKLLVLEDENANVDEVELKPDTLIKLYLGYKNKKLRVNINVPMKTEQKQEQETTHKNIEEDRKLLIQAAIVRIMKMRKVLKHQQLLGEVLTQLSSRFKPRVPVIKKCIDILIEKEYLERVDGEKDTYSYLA
The depositor's hits bear a star.

SMILES	ROC1-CUL1 inh
Cc1cc(/C=C2\C(=O)NC(=O)N(c3ccc(Cl)c(Cl)c3)C2=O)c(C)n1-c1cccnc1	40*
CSc1nc(Cl)c2c(n1)Sc1nc3cc4c(cc3n1C2O)OCCCO4 (centres undefined)	4
CC(C)c1nn2c(=O)cc(COC(=O)c3cccc(NC(=O)CCc4ccccc4)c3)nc2s1	10
CCN(CC1CCN(C2CCN(C)CC2)CC1)C(=O)c1cc(C)[nH]n1	26*
CCOc1cc(-c2ccc3c(c2)OCO3)cc(=Nc2cccc(OC)c2)c2c(C)oc(C)c12	0
CCn1c(Cc2ccccc2)nnc1SCC(=O)Nc1ccc(Br)cc1	-8
O=C(C1CCCC1)N1CCc2[nH]nc(-c3ccc(Cl)cc3)c2C1	5
C=CCNCCCCOc1cc(C)cc(C)c1C	2
O=C1NC(=S)NC(=O)C1=Cc1cc(Cl)ccc1OCc1ccc(C(=O)O)cc1	12
Brc1ccc(C#Cc2ccccc2)cc1	-3
O=S(=O)(c1c(F)c(F)c(F)c(F)c1F)C(F)F	103*
Clc1ccc(N=Cc2nc3ccccc3n2Cc2ccccc2)cc1	14
CCOc1cc(CN2CCC(CCC(=O)N3CCOCC3)CC2)ccc1O	7
O=C(O)CCC(C(=O)O)N1C(=O)/C(=C/c2cccc(Br)c2)SC1=S (centres undefined)	-3
O=C1CCCc2c1c1cccc3c1n2CCC3	5
O=C1OC(c2ccccc2)OC(=O)C1=Cc1ccc(O)cc1 (centres undefined)	-1
O=C(O)c1cc(S(=O)(=O)O)cc(Nc2c3ccccc3nc3ccccc23)c1O	-7
COc1ccc(C(=O)NCCc2csc(-c3ccc(Cl)cc3)n2)c(OC)c1	-1
Cc1cc(/C=C2\C(=O)NC(=S)N(C)C2=O)c(C)n1-c1ccccc1F	2
CCOc1cc(/C=C2\SC(=O)N(c3ccc(Cl)cc3)C2=O)cc(Cl)c1O	8
CCOC(=O)CNC(=O)C(CCCCCS(=O)(=O)c1ccc(C)cc1)NC(=O)OCc1ccccc1 (centres undefined)	-2
COC(=O)COc1ccccc1/C=C1\C(=O)NC(=O)N(c2ccc(C34CC5CC(CC(C5)C3)C4)cc2)C1=O	41*
CCOc1cc(CNc2ccc(O)cc2)cc(Cl)c1OCc1ccc(Cl)cc1	86*
C=CCn1c(SCC(=O)Nc2scc(-c3ccc(C)cc3)c2C(=O)OCC)nc2sc3c(c2c1=O)CCC3	1
COc1ccc(C(=O)NCc2cccnc2N2CCN(C)CC2)c(OC)n1	1
SMILES	ROC1-CUL1 inh
COc1nc(Cl)cn(C)c1=O	8
COc1cc(/C=C2\C(=O)NN(c3ccc(C)cc3)C2=O)cc([N+](=O)[O-])c1O	6
COC(=O)c1ccc2ncccc2c1	-16
COc1ccc2nc(SCC(=O)Nc3ccc(C)cc3C)[nH]c2c1	-1
O=C(Oc1cccc2ccccc12)c1ccccc1F	-4
CCN(CC)S(=O)(=O)c1ccc(OC)c(NC(=O)COc2ccc(C)c(C)c2)c1	11
O=C1N=c2ccc([N+](=O)[O-])cc2=C1N=Nc1c(O)[nH]c2ccc([N+](=O)[O-])cc12	45*
COc1cc(CN(C)CC2CCOCC2)ccc1OCC(O)CN1CCSCC1 (centres undefined)	4
O=C(/C=C/c1ccc(Cl)cc1)N1CCN(c2cccc(Cl)c2)CC1	1
CCN1C(=O)S/C(=C/c2ccc(-c3cccc(C(=O)O)c3C)o2)C1=O	10
O=C(Nc1ccc(F)cc1Cl)c1cc2ccccc2o1	8
Cc1ccnc(NC(c2ccc3c(c2)OCO3)c2ccc3cccnc3c2O)c1 (centres undefined)	4
O=C(C1CCOCC1)N(CC1CCN(Cc2ccccc2F)CC1)CC1CCCO1 (centres undefined)	2
CCOC(=O)c1ccc(N2NC(=O)/C(=C/c3ccc(-c4ccc(Br)cc4C(=O)O)o3)C2=O)cc1	98*
O=C1NCCCC[C@@H]1NC(=O)C1(N2CCCCC2)Cc2ccccc2C1	-3
NS(=O)(=O)c1ccc(N=C2CC(=O)Oc3ccccc32)cc1	4
Cc1nsc2nc3c(F)c(F)c(N[C@@H](C)c4ccccc4)c(F)c3cc12	9
COc1cccc(-n2c(/C=C3\C(=O)N(Cc4ccccc4)c4ccccc43)nc3ccccc3c2=O)c1	1
COC(=O)COc1ccc(C2C3=C(N=C(C)C2C(=O)OC)c2ccccc2C3=O)cc1OC (centres undefined)	0
COc1ccc(-c2nn(-c3ccccc3)cc2/C=C2\SC(N3CCOCC3)=NC2=O)cc1C	1
Cc1c(C(=O)Nc2cccc(F)c2)sc2nc(-c3cc4ccccc4oc3=O)[nH]c(=O)c12	5
Cc1cc(C)nc(NS(=O)(=O)c2ccc(NC(=O)Nc3ccc(Cl)cc3)cc2)n1	25*
Cc1[nH]n(-c2ccccc2)c(=O)c1C(C[N+](=O)[O-])c1ccc(Br)cc1 (centres undefined)	70*
CCOc1ccc(NC(=O)CSc2c(-c3ccccc3)c3cc(Cl)ccc3[nH]c2=O)cc1	-5
Cc1ccccc1NC(=O)CN1C(=O)S/C(=C\c2ccc(-c3cccc(C(=O)O)c3C)o2)C1=O	11
SMILES	ROC1-CUL1 inh
CCCCn1nnnc1NC(=O)N1CCN(c2nc(C)cnc2C)CC1	11
CC(=O)c1cccc(NC(=O)c2ccc(Cl)c(S(=O)(=O)N3CCOCC3)c2)c1	34*
O=C1c2ccccc2C(=O)N1CCCCSc1nc2scc(-c3ccccc3)c2c(=O)n1-c1ccccc1	2
Cc1cc(C)cc(N2C(=O)NC(=O)/C(=C\c3ccc(Br)o3)C2=O)c1	94*
Cc1ccccc1-c1nc2cc(NC(=O)CSc3ccccc3)ccc2o1	-3
CCOc1cc(CNc2ccc(N3CCCC3)cc2)cc(Cl)c1OC	63*
O=C1NN(c2ccc(Cl)c(Cl)c2)C(=O)/C1=C/c1cc2c(cc1[N+](=O)[O-])OCO2	64*
CCOC(=O)c1cc(-c2ccc(/C=C3/C(=O)ON=C3C)o2)ccc1Cl	-2
Cc1ccc(S(=O)(=O)Nc2cc(SCC(=O)O)c(O)c3ccccc23)c(C)c1	4
Cc1ccc(C(=O)O)cc1-c1ccc(/C=C2\SC(=O)N(Cc3ccccc3)C2=O)o1	14
COc1ccc(-c2nc3n(n2)C(c2cccc(C)c2)C(C(N)=O)C(C)=N3)cc1OC (centres undefined)	-1
COC(=O)[C@@H]1C(c2ccccc2)N=C(c2ccccc2)[C@H]1C (some centres undefined)	3
O=C(CSc1nc2c(c(=O)[nH]1)C1(CCCC1)Cc1ccccc1-2)c1ccc(Cl)cc1	17
COCC1CCCCN1C(=O)c1coc(COc2cccc(F)c2)n1 (centres undefined)	2
CCOc1ccc(C2Nc3ccccc3-c3nnc(SCc4ccccc4F)nc3O2)cc1OC (centres undefined)	2
COc1ccc(C(=O)NCC(c2ccc(N(C)C)cc2)N2CCc3ccccc32)cc1 (centres undefined)	-6
CN(CC1CCCCO1)C(=O)c1cc(COc2cccc(F)c2)[nH]n1 (centres undefined)	7
O=C(NC(=S)Nc1ccc(Nc2ccccc2)cc1)C1CCC1	11
CCOc1cccc2c1Oc1nc(-c3ccccc3)nc(SCC(=O)Nc3ccc(F)cc3)c1C2	-10

Screening results (PubChem BioAssay)
